# Laboratory results published in PubChem BioAssay AID2401 (Southern Research Specialized Biocontainment Screening …, 2010).
# Hit rate of the full screen: of about 2,200 compounds, about 530 (24%) were called active. A selection follows. Potency and affinity values are given separately. Unmarked numbers belong to inactive results.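 The calls were made as follows: active = inhibition above a set limit at one or more concentrations of the dose series; inactive = inhibition under that limit at every dose.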
# Test: nmpC-GFP reporter counter-screen in S. Typhimurium, dose response, counter-screen for PhoP regulon inhibitor project, Salmonella Typhimurium, GFP fluorescence (AID 2401);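 also: S. typhimurium with Mg-insensitive nmpC-GFP reporter grown at 10 µM Mg2+; drop in reporter fluorescence reflects general culture growth inhibition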
# Details: 4 h; series mostly up to 150 µM; inhibition: at the top concentration
row,SMILES,inhibition [%]
1,Cn1c(COc2ccccc2)nnc1SCc1nc2ccccc2[nH]1,-16.3
2,COc1ccccc1-n1c(SCc2cc(=O)oc3cc(O)ccc23)nc2ccccc2c1=O,1.45
3,Cc1cccc(C)c1OCC(=O)Nn1c(COc2ccccc2)nc2ccccc2c1=O,-32.7
4,COc1cccc(/C=N/n2c(C)nc3ccccc3c2=O)c1O,-21.2
5,Nc1nc2ccccc2n1/N=C/c1ccc(-c2ccccc2)o1,-7.01
6,O=C(Nc1ccc2snnc2c1)Nc1cccc2ccccc12,9.59
7,CCOC(=O)C1=C(C)NC(SCc2cc(=O)[nH][nH]2)=C(C#N)C1c1cccs1 (stereo unspecified),-5.57
8,COc1ccc(C2CC(c3ccccc3)=NN2C(=O)COC(=O)c2cccnc2)cc1 (stereo unspecified),-24
9,O=C(CN1C(=O)COc2ccccc21)Nc1ccc(F)cc1,-5.72
10,CCCCn1c(NCCO)nc2ccccc21,-5.95
11,CCCCn1c(=N)n(CC(=O)C(C)(C)C)c2ccccc21,-16.4
12,Brc1ccc2nc3c(n2c1)CCCC3,18.8
13,Cc1ccc(O)c(-c2cc(-c3ccccc3C)[nH]n2)c1,20.4
14,COC(=O)c1c(C)[nH]c(C(C)=O)c1C,-11.6
15,CCN(CC(=O)Nc1ccc(N2CCOCC2)cc1)Cc1nc2ccccc2c(=O)[nH]1,-1.68
16,O=C(Cn1nc(Cl)nc1Cl)c1ccc2c(c1)OCCO2,-12.9
17,COc1ccc(Nc2ccc3c(c2)=NC2(CCCCC2)[N+]=3[O-])cc1,-31.7
18,CCOC(=O)N1CCN(C(=O)C(NC(=O)c2ccc(CC)cc2)C(C)C)CC1 (stereo unspecified),-17.5
19,CC(C)CCNC(=O)C(c1ccco1)N(Cc1ccc(F)cc1)C(=O)c1snc(C(N)=O)c1N (stereo unspecified),-10.9
20,O=C1c2ccccc2-c2onc3ccc(NCc4ccco4)c1c23,19.4
21,CCOC(=O)c1c(C)[nH]c(C)c1C(=O)COC(=O)/C=C/c1cccc(F)c1,-31.3
22,COC(=O)c1ccccc1NC(=O)CS(=O)(=O)Cc1nc(-c2ccc(C)cc2)oc1C,-9.73
23,Cc1ccc(CNC(=O)c2cccc(S(C)(=O)=O)c2)cc1,-21.4
24,CCOC(=O)CC(=O)CSc1nc2c(c(C)c1C#N)CCC2,-22.8
25,CCn1c(SCc2nc3scc(-c4ccccc4)c3c(=O)[nH]2)nnc1-c1cccs1,27.8
26,CN1c2ccccc2C(C)(C)[C@]12C=Cc1cc(O)ccc1O2,2.19
